Source: PubChem (National Center for Advancing Translational Sciences (NCATS))
Sfp inh = qHTS Assay for Inhibitors of Bacillus subtilis Sfp phosphopantetheinyl transferase (PPTase); 4'-phosphopantetheinyl transferase ffp (Bacillus subtilis), Q9F4F7; Biochemical Sfp PPTase activity, qHTS; Potency, µM, without a hit: largest response in the series, negative = inhibition, actives largely listed as inhibitors; actives 3.5% (n = 310,000); AID 1490, 2009;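 also: the enzyme is Sfp with the accession as filed and its product quenches rhodamine fluorescence; potency is read from the fitted curve at half-maximal effect; 0% = enzyme reaction without inhibitor and -100% = no enzyme wells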
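Reaction rates are the 30-min fluorescence difference (ex 525, em 598 nm) in wells containing 15 nM Sfp, 5 uM rhodamine-CoA and 12.5 uM BHQ-2-YbbR at pH 7.6 with 10 mM MgCl2.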
G9a block = qHTS Assay for Inhibitors of Histone Lysine Methyltransferase G9a; actives 8.8% (n = 350,000); Potency, µM (titrated, usually from 102 µM), without a hit: top-dose activity, negative = inhibition, actives largely listed as inhibitors; Histone-lysine N-methyltransferase EHMT2 (Homo sapiens), Q96KQ7; G9a H3K9 monomethylation, AlphaScreen, 2 h; also: potency is read from the fitted curve at half-maximal effect; nearly all actives have a fitted effect of over 75% in size
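G9a (20 nM) preincubated 15 min RT with compounds, then 500 nM biotinylated H3K9 peptide and 20 uM SAM added; 2 h RT reaction. Monomethyl-H3K9 product detected by AlphaScreen with anti-H3K9me1 antibody, streptavidin donor and anti-rabbit IgG acceptor beads.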
MmCpn inh = Inhibitors of TCP-1 ring complex (TRiC) of Methanococcus maripaludis (MmCpn): qHTS | AID 504842, 2011 | actives 0.031% (n = 330,000) | purified Mm-Cpn ATPase, ADP Transcreener TR-FRET | Potency, µM (series often up to 76.9 µM), for inactives: at the top dose activity, negative = inhibition, usual class: inhibitors; also: potency is read from the fitted curve at half-maximal effect; nearly all actives have a fitted effect of over 80% in size
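Measured: ADP formation by purified Mm-CPN. Conditions: 25 nM protein, 10 uM ATP, Tris pH 7.4 with Mg2+, K+ and DTT, 37°C for 30 min. Detection: Transcreener HTRF after 30 min at room temperature.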
PLK1 PBD inh = qHTS for Inhibitors of PLK1-PDB (polo-like kinase 1 - polo-box domain): Primary Screen. Plk1 PBD binding of FITC phosphopeptide, fluorescence polarization. Potency, µM, for the others: max response, negative = inhibition, usual class: inhibitors. actives 2.8% (n = 360,000). AID 720504, 2013; also: potency is read from the fitted curve at half-maximal effect; series mostly up to about 57 µM; nearly all actives have a fitted effect of over 65% in size
Target sequence (P53350 whole entry, looked up, the tested form may be a part): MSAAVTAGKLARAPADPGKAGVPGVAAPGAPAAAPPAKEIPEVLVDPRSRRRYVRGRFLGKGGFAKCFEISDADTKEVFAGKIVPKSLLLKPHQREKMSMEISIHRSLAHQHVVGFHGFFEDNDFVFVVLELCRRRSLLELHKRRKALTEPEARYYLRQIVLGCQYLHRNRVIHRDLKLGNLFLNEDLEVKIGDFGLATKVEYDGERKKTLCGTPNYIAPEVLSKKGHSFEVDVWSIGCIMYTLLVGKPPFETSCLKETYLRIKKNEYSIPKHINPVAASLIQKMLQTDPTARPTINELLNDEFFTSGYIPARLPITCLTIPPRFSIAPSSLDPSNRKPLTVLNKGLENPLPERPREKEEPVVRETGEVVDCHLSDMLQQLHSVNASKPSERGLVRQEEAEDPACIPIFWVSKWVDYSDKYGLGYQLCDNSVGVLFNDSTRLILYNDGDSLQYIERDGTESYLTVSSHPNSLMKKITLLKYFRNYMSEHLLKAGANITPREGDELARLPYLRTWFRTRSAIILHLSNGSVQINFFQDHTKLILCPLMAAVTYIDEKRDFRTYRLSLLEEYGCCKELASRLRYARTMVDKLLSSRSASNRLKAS
CCT chaperon mod = High-Throughput Screening for Modulators of Cytosolic Chaperonin Activity; purified chaperonin ATPase assay, HTRF ADP detection, 30 min; activity change, % (concentration not given with the values), hits read low; actives 0.3% (n = 360,000); in the data active = activity change below about -30%
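Nucleotide hydrolysis assay: TRiC at 20–40 nM final (set by batch activity) with 10 uM ATP, 30 min at 37 °C, in presence of 76 uM compound. Detection by competitive ADP HTRF, 30 min ambient.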
VDR inhibitor = Inhibitors of the vitamin D receptor (VDR): qHTS. actives 0.93% (n = 400,000). Potency, µM, without a hit: max response, negative = inhibition, actives largely listed as inhibitors. VDR-SRC2-3 peptide fluorescence polarization, 2 h; also: potency is read from the fitted curve at half-maximal effect
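Fluorescence polarization assay of small-molecule disruption of VDR binding to coregulator peptide SRC2-3. Compounds and controls pin-transferred, then read after 2 h incubation at ambient room temperature.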
The depositor's hits bear a star; ? = inconclusive; . = not tested or not shown; [ ] = dose if it differs, or a comment. Compounds with a hit are over-represented: about 10% of the library has one in this group of screens. Unless noted, calls follow the shape of the dose curve; as a rule, active = well fitted curve in the direction sought with a large enough effect; inconclusive = small, poorly fitted or top-dose-only effect, or another doubt; inactive = no such curve, though single readings can be large; an effect the other way counts as inactive or inconclusive. Unless noted, % is scaled to controls: 0 for no effect and ±100 for the full control effect.

SMILES	Sfp inh	G9a block	MmCpn inh	PLK1 PBD inh	CCT chaperon mod	VDR inhibitor
COc1ccc(-c2cn(-c3ccc(C)cc3C)c(=O)[nH]2)cc1OC	-14%	11µM*	-6%	-23%	-1	-23%
CCCCN(C(=O)NC(=O)Nc1nc2ccc(OC)cc2s1)S(C)(=O)=O	56µM*	?	-1%	-26%	-1	-1%
COc1ccc(S(=O)(=O)Nc2cc3c4c(c2)CC(=O)N4CCC3)cc1	.	32µM*	2%	-8%	1	8%
Cc1occc1C(=O)N1CCCC(Nc2ccc(C(C)C)cc2)C1 (configuration not stated)	10%	40µM*	1%	2%	-2	13%
CCOc1ccc(C(=O)CSc2nnc(N)s2)cc1	3%	32µM*	-1%	-9%	-4	6%
CCCCOC(=O)Nc1ccc(N(C)C)cc1	-17%	1.6µM*	-1%	-8%	-2	-1%
CCS(=O)(=O)C1=NN2C(=N)/C(=C\c3ccc(OC(=O)c4ccco4)c(Br)c3)C(=O)N=C2S1	-7%	-17%[59 µM]	0%	.	.	.
O=S(=O)(NCCc1ccccc1)c1cccc(S(=O)(=O)N2CCOCC2)c1	19%	-14%[59 µM]	0%	1%	-2	10%
CC(C)c1ccc(CN2CCC(C(=O)NCc3cccnc3)CC2)cc1	79µM*	32µM*	-1%	-6%	-3	51%
O=c1[nH]nc(Cc2ccc(-c3ccc(Cl)cc3)o2)c2ccccc12	56µM*	?	-14%	-8%	-3	-13%
Cc1ccc2c(c1)/C(=C/c1ccccc1)C(=O)N2	-9%	13%	0%	-16%	1	?
O=C(O)c1[nH]c2ccccc2c1C(c1cc(Br)ccc1O)c1c(C(=O)O)[nH]c2ccccc12	8%	.	?	17µM*	-3	?
C[C@@H]1OC(Oc2ccccc2-c2cc(=O)c3c(O)cc(O)c([C@@H]4O[C@H](CO)[C@@H](O)[C@H](O)[C@H]4O)c3o2)[C@H](O)[C@H](O)[C@H]1O (some centres not stated)	16%	.	.	.	.	-2%
O=C(Nc1ccccc1)c1cc2c(-c3ccccc3)nn(-c3ccccc3)c2s1	.	8%[59 µM]	.	.	.	-6%
Cc1cccc(Cn2c(O)c(N=NC(=S)Nc3ccccc3F)c3ccccc32)c1	4%	8.9µM*	0%	-4%	2	-19%
CC1Cc2ccccc2N1C(=O)CSC1=NCCS1 (configuration not stated)	-4%	-11%	1%	?	2	71µM*
COc1ccc(C(=O)N2CCn3c(C)ccc3C2C)cc1 (configuration not stated)	-2%	?	-1%	-6%	1	3%
CSc1nc(C)c(C(=O)C[n+]2ccc(C)cc2)cc1C#N	2%	-8%	0%	2%	-2	-18%
C[C@H](NCCC(c1ccccc1)c1ccccc1)c1ccccc1	-5%	0%[21.5 µM]	.	.	.	7%
Cc1cc2c(cc1S(=O)(=O)CCC(=O)N1CCCC(C)C1)OCC(=O)N2 (configuration not stated)	.	-31%[59 µM]	.	.	.	-8%
CNC(=O)[C@@H](Cc1ccccc1)N(C)C(=O)[C@@H](Cc1ccc2ccccc2c1)N(C)C(=O)/C=C/CC(C)(C)N	9%	.	.	.	.	.
OCCNc1nc(Nc2ccc(O)cc2)nc2ccccc12	-11%	?	-4%	-4%	0	16%
